Results on 31 compounds are retold here after ChEMBL document CHEMBL3988442, “University of Dundee, Small-Polar-MMV Screening Library” (2021).

About 420 (0.61%) of roughly 69,000 compounds showed an effect of 50% or more. Many of the other results were omitted from the sample, so strong results are more common in it than they were.

The assay concerns the target T1, Histidine--tRNA ligase (Leishmania infantum) (UniProt A4I591).
T1 sequence (whole entry): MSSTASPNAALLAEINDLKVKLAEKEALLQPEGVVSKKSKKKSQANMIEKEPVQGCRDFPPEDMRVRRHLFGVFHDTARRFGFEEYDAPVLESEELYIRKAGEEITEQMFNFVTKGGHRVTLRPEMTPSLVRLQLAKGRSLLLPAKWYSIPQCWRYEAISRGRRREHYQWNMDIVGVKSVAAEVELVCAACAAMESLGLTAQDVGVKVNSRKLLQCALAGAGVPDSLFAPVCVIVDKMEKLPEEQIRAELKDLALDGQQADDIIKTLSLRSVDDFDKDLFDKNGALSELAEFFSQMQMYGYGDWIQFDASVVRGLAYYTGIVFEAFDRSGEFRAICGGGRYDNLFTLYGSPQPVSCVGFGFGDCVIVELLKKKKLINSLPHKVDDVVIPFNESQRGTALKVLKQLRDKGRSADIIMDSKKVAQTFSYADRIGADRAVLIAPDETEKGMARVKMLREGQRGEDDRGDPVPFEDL
Kind of assay: Leishmania infantum Histidine tRNA synthetase (LdHisRS). The assay is classed as functional. The arrangement: scale not given: in the data most compounds retested in dose-response had high values. The conditions noted are these: 30 µM.
As to `CCC(=O)Nc1cc(Br)cn(C)c1=O`, the Percent Effect was determined as 103%. With `COc1ccc(CN2C[C@@H]3CC[C@H](C2)N(S(C)(=O)=O)C3)cc1` the figure was 10%.

In turn, `CN1C[C@H]2CN(Cc3cccc(OC(F)(F)F)c3)CCN2C1=O` had a Percent Effect of 21.6%.

For the compound `Cc1cnccc1NC(=O)CCc1ccsc1`, the Percent Effect turned out to be 9.33%. `CCC1CN(CCNC(C)=O)CCN1CCOC` (stereo unspecified) came in with a Percent Effect of 4.76%.

`CS(=O)(=O)CCC(=O)N1C[C@@H]2CC[C@H](C1)N(Cc1ccccn1)C2=O`: the Percent Effect worked out at 18%.

The compound `COCC(=O)N1CCC(C)(c2cc(O)[nH]n2)CC1` registered a Percent Effect of 17.1%.

Compound `O=C(Nc1cnn(Cc2ccc(F)cc2Cl)c1)C1CC1` gave a Percent Effect of 15.9%.

`Cc1nnc(NCCc2coc(-c3ccccc3)n2)c(C#N)c1C` returned a Percent Effect of 51.4%.

The compound `NCC1CCN(C2CCN(c3ccc(-c4ccco4)cc3)CC2)C1` (stereo unspecified) came in with a Percent Effect of 64.3%. `COCCOCC(=O)N1C[C@@H]2CC[C@H](Oc3ccccc3)[C@@H]2C1` displayed a Percent Effect of 26.3%. With `Cc1cc(NC(=O)CN2CCc3nn(C)c(=O)cc3C2)no1` the figure was 100%; with `O=C(Cc1ccsc1)N1C[C@H]2CCC[C@@]2(COCc2ccccn2)C1`, 7.92%; with `COc1nccnc1-c1cc(NC2CCCC2)nc2[nH]ccc12`, 6.38%. Consider `CC(C)N(C)C[C@H]1OC[C@@H]2CCN(Cc3cccc(C#N)c3)C[C@@H]21`, for which the Percent Effect was 10%. With `Cn1cccc1C(=O)N1CC[C@H]2[C@@H]1CCC(=O)N2CC1CC1` the figure was 21.1%. Regarding `CCN1C[C@H]2CCN(C(=O)Cc3cccc(OC)c3)CC[C@H]2S1(=O)=O`, the Percent Effect stood at 19.2%. For the compound `CC(=O)c1c(C)nn(CC(=O)Nc2ccc(Br)cc2)c1C`, the Percent Effect was 71.3%. In the case of `CC(C)NC(=O)[C@@]12CCO[C@@H]1CCN(Cc1ccco1)C2`, the Percent Effect worked out at 15.1%. For the compound `Cn1cc(NC(=O)c2cccc3cccnc23)ccc1=O`, the Percent Effect came to 20.5%. For `Cc1cncc(C(=O)N2C[C@@H]3CN(S(C)(=O)=O)CCO[C@@H]3C2)c1`, the Percent Effect amounted to 15.1%. Compound `O=C1O[C@@H]2CN(c3cnccn3)C[C@@H]2N1CCCc1ccc(F)cc1` yielded a Percent Effect of 11%.

Regarding `Cc1cccc(C)c1-c1cc(NCCO)nc2[nH]ccc12`, the Percent Effect was 10%.

`Cc1nnc([C@@H]2CC[C@@H]3[C@@H](CCN3C3CCOCC3)O2)o1` yielded a Percent Effect of 2.63%. Compound `Cc1cc(-c2nn(C)c(Cl)c2CN2Cc3ccccc3C(O)C2)no1` (stereo unspecified) returned a Percent Effect of 66.7%. As for `CN1CCN(Cc2nnc(C3CCN(CC4CC4)CC3)n2C)CC1`, the Percent Effect was found to be 21.1%. On to `Nc1cc(N2CCCC(COc3ccc(F)cc3)C2)ncn1` (stereo unspecified), for which the Percent Effect worked out at 28.9%. Compound `CCN1CC[C@@]2(C(=O)N(C)C)CCN(C(=O)NC(C)C)CC[C@@H]12` gave a Percent Effect of 15.5%. In the case of `COc1ncc(-c2cc(-c3ccn(C)c3)nc(N)c2C#N)cn1`, the Percent Effect turned out to be 35.4%. In turn, `COCCN1C(=O)[C@H]2CC[C@@H]1CN(S(=O)(=O)c1cccc(Cl)c1)C2` yielded a Percent Effect of 0%. With `CC(C)C(=O)N1CC[C@H]2N(C)CC[C@@]2(C(=O)Nc2ccccc2)CC1`, the Percent Effect worked out at 2.7%.
